Laboratory results: PubChem BioAssay (Tox21)
Inconclusive results are not listed. Activity calls are given as the source filed them. Unless noted, calls follow the shape of the full dose curve.

Tests used:
[1] = Nuclear factor erythroid 2-related factor 2/antioxidant responsive element (Nrf2/ARE) small molecule agonists: qHTS cell viability counter screen in human keratinocytes (AID 1919968; active = well fitted curve in the direction sought with a large enough effect in the repeat runs; an effect the other way counts as inactive or inconclusive; also: nearly all actives have a fitted effect of over 55% in size)
Outline: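 Viability counter-screen: KeratinoSens reporter cells, DMSO-delivered compounds, 23 h at 37 C, CellTiter-Fluor fluorescence.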

[2] = Nuclear factor erythroid 2-related factor 2/antioxidant responsive element (Nrf2/ARE) small molecule agonists: luciferase reporter gene qHTS assay in human keratinocytes (AID 1919969); also: nearly all actives have a fitted effect of over 35% in size
[3] = target: Gonadotropin-releasing hormone receptor (Homo sapiens) (UniProt P30968); assay: Human gonadotropin-releasing hormone receptor (GnRHR) small molecule agonists, calcium flux assay in GnRHR-HEK293 cells (AID 1920063); also: nearly all actives have a fitted effect of over 35% in size
Sequence of Gonadotropin-releasing hormone receptor (Homo sapiens) (P30968 whole entry, looked up): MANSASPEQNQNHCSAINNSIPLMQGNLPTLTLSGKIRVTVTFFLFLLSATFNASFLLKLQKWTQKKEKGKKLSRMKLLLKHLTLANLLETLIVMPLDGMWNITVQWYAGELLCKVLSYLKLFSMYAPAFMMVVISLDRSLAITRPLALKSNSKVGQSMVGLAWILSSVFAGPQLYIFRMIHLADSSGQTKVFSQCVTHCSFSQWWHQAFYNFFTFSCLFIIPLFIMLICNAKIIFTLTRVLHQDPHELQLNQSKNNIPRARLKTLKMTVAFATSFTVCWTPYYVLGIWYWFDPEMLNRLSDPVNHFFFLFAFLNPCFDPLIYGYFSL
Outline: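 Tox21-format agonist screen using human GnRHR-expressing HEK293 cells and a fluorescent calcium dye; kinetic 3-min fluorescence reading after compound addition, 15-point concentration series run in triplicate.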

[4] = target: KiSS-1 receptor (Homo sapiens) (UniProt Q969F8); assay: Human kisspeptin (KISS1R) small molecule agonists, calcium flux assay in KISS1R-HEK293 cells (AID 1920064; active = well fitted curve in the direction sought with a large enough effect in the repeat runs; an effect the other way counts as inactive or inconclusive)
Sequence of KiSS-1 receptor (Homo sapiens) (Q969F8 whole entry, looked up): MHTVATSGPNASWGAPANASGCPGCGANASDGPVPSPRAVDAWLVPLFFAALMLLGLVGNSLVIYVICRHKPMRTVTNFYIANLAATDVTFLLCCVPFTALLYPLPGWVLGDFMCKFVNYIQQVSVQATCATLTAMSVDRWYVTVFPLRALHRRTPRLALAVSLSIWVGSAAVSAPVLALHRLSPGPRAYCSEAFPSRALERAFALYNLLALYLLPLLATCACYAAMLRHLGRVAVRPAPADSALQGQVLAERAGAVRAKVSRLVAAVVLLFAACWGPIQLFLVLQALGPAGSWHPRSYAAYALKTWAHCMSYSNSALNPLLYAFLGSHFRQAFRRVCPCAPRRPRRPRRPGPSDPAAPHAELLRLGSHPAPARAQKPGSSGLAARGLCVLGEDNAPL
Outline: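 Intracellular calcium mobilization in KISS1R-HEK293 cells was recorded by fluorescence (Ex/Em 480/540) for 3 min following compound addition to cells pre-loaded 1 h with calcium dye.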

[5] = G protein-coupled receptor (GPCR) small molecule agonists, calcium flux assay: HEK293 wild type cell line counter screen (AID 1920065)
Outline: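 In this agonist-mode screen, ATP is the positive control and DMSO the vehicle. Cells grow 18 h before a 1 h dye incubation at 37 C; signal is taken at Ex/Em 480/540 over 3 min.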

[6] = p53 small molecule agonists, cell-based qHTS assay with human liver microsomes (AID 1963577);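 also: p53 response element beta-lactamase reporter cells with liver microsomes plus NADPH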
Outline: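 In this qHTS, p53 response-element beta-lactamase cells receive test compound together with a microsome/NADPH activating system (0.5 mg/mL final each) and are incubated 16 h at 37 C before LiveBLAzer fluorescence detection.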

[7] = p53 small molecule agonists, cell-based qHTS assay with rat liver microsomes (AID 1963578)
Outline: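 Agonist mode in p53RE-bla reporter cells, with compounds co-incubated 16 h at 37 C alongside 0.5 mg/mL rat liver microsomes and 0.5 mg/mL NADPH (final), followed by a 2 h LiveBLAzer detection step.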

[8] = p53 small molecule agonists, cell-based qHTS assay with human liver microsomes: qHTS cell viability counter screen (AID 1963579); also: nearly all actives have a fitted effect of over 45% in size
Outline: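 Metabolically activated exposure: compounds, human liver microsomes and NADPH (0.5 mg/mL final apiece) were added to p53RE-bla cells seeded 5 h earlier, left 16 h at 37 C, and then assessed for viability by CellTiter-Glo luminescence.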

[9] = p53 small molecule agonists, cell-based qHTS assay with rat liver microsomes: qHTS cell viability counter screen (AID 1963580); also: nearly all actives have a fitted effect of over 45% in size
Outline: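 In HCT-116 cells carrying a p53 response element-bla reporter, compounds were metabolically activated in situ by rat liver microsomes with NADPH over 16 h. Cell ATP content then served as the cytotoxicity measure.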

[10] = p53 small molecule agonists, cell-based qHTS assay: qHTS cell viability counter screen (AID 1963581); also: nearly all actives have a fitted effect of over 45% in size
Outline: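 Compounds are pinned onto HCT-116 p53RE-bla cells and left 16 h at 37 C. Following the reporter FRET read, ATP is quantified by CellTiter-Glo luminescence after 30 min at room temperature.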

[11] = p53 small molecule agonists, cell-based qHTS assay (AID 1963582; active = well fitted activation curve with a large enough effect in the signal ratio in the repeat runs, not every such curve was filed as active; the % refers to the signal ratio; also: potency is read from the fitted curve at half-maximal effect)
Outline: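 Agonist activity was scored from beta-lactamase FRET fluorescence in p53RE-bla cells treated 16 h at 37 C with compounds in DMSO, substrate incubation being 2 h at room temperature.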

[12] = cAMP Responsive Elements (CRE) small molecule agonists, cell-based qHTS assay (AID 1963590)
Outline: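 FRET-based beta-lactamase readout (LiveBLAzer B/G, 2 h RT) quantified CRE activation in HEK 293T CRE-bla cells after 3 h treatment with DMSO-dissolved compounds.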

[13] = cAMP Responsive Elements (CRE) small molecule antagonists, cell-based qHTS assay (AID 1963591; active = well fitted inhibition curve with a large enough effect in the signal ratio in the repeat runs, not every such curve was filed as active; the % refers to the signal ratio)
Outline: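 qHTS in CRE-bla HEK 293T cells: compound in DMSO, then 0.25 uM NKH477 (final), 3 h at 37 °C/5% CO2; beta-lactamase FRET read-out after 2 h substrate incubation.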

[14] = target: Beta-2 adrenergic receptor (Homo sapiens) (UniProt P07550); assay: Adrenergic beta2 receptor (ADRB2) small molecule antagonists, cell-based qHTS assay (AID 1963592); also: nearly all actives have a fitted effect of over 50% in size; also: potency is read from the fitted curve at half-maximal effect; as to activity change, negative = inhibition: series mostly up to about 92 µM
Sequence of Beta-2 adrenergic receptor (Homo sapiens) (P07550 whole entry, looked up): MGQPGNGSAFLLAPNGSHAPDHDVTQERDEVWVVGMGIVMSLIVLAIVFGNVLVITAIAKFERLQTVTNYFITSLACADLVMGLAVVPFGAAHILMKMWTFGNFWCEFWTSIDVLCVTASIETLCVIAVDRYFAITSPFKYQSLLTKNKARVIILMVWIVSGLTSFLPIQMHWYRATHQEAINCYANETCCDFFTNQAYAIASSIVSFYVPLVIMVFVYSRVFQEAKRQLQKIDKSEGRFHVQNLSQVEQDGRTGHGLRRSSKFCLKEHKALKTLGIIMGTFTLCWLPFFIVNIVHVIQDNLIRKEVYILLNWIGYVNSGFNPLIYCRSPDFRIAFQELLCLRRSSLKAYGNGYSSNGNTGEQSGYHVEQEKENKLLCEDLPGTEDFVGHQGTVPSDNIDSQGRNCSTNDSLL
Outline: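 Cells (CHO, stable ADRB2 overexpression) incubated 18-20hr at 37C; compounds added from DMSO; agonist mix (1nM isoproterenol, 100uM IBMX, 25uM Ro-20-1724) added; 0.5hr RT; d2-cAMP and anti-cAMP-cryptate added; 1hr RT; 665/615 nm read.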

[15] = target: Beta-2 adrenergic receptor (Homo sapiens) (UniProt P07550); assay: Adrenergic beta2 receptor (ADRB2) small molecule agonists, cell-based qHTS assay (AID 1963593);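 also: CHO cells stably overexpressing human ADRB2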
Outline: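 CHO cells stably over-expressing ADRB2 were plated overnight at 37C, then dosed with compounds plus a stimulation mix containing 100uM IBMX and 25uM Ro-20-1724 for 0.5hr at room temperature. cAMP was measured by HTRF competition, 1hr.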

[16] = target: D(2) dopamine receptor (Homo sapiens) (UniProt P14416); assay: Dopamine D2 receptor (DRD2) small molecule antagonists, cell-based qHTS assay (AID 1963595; active = well fitted inhibition curve with a large enough effect in the signal ratio in the repeat runs, with a control signal flat; the % refers to the signal ratio; also: potency is read from the fitted curve at half-maximal effect)
Sequence of D(2) dopamine receptor (Homo sapiens) (P14416 whole entry, looked up): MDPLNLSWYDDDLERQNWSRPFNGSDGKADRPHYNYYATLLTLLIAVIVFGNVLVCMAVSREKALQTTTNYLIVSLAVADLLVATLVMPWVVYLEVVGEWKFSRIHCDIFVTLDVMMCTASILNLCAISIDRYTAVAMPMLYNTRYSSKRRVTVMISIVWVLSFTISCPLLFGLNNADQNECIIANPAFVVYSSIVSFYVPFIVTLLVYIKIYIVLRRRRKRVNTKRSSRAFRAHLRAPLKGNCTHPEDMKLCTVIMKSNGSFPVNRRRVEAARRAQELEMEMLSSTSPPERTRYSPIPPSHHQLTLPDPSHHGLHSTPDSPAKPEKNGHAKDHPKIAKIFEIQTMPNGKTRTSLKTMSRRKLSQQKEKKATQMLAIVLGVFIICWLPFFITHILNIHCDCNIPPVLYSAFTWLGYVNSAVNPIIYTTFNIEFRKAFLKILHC
Outline: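 DRD2-HEK293; 0.1 mM Ro20-1724; cpd 10 min RT; NKH477 200 nM + quinpirole 12 nM, 30 min RT; HTRF cAMP (cAMP-d2/anti-cAMP cryptate), 665/620 nm ratio after 1 h.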

[17] = target: D(2) dopamine receptor (Homo sapiens) (UniProt P14416); assay: Dopamine D2 receptor (DRD2) small molecule agonists, cell-based qHTS assay (AID 1963594); also: nearly all actives have a fitted effect of over 35% in size
Outline: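 HEK293 cells stably expressing DRD2 were cultured 24 h at 37 C, then given Ro20-1724 (0.1 mM final) and compounds for 10 min at room temperature. NKH477 (200nM) was then added for 30 min. cAMP was read by HTRF.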
% is scaled to controls: 0 for no effect and ±100 for the full control effect.

OC(CCCN1CCCCC1)(c1ccccc1)c1ccccc1
inactive: Potency [1] | Potency [2] | Potency [3] | outcome [4] | outcome [5] | Potency [6] | Potency [7] | Potency [8] | Potency [9] | Potency [10] | Potency [11] | Potency [12] | Potency [13] | Potency [14] | Potency [15]
active: Potency [16] 5.96 µM

CCN(CC)CCNC(=O)c1cc(Cl)c(N)cc1OC
inactive: Potency [1] | Potency [2] | Potency [3] | outcome [4] | outcome [5] | Potency [6] | Potency [7] | Potency [8] | Potency [9] | Potency [10] | Potency [11] | Potency [12] | Potency [13] | Potency [14] | Potency [17]
active: Potency [16] 1.68 µM

COc1cc(CNC(=O)CCCC/C=C/C(C)C)ccc1O
inactive: Potency [1] | Potency [2] | Potency [3] | outcome [4] | outcome [5] | Potency [6] | Potency [7] | Potency [8] | Potency [9] | Potency [10] | Potency [11] | Potency [12] | Potency [13] | Potency [16]

CCOC(=O)C1=C(C)NC(C)=C(C(=O)OC)C1c1cccc([N+](=O)[O-])c1 (stereo unspecified)
inactive: Potency [1] | Potency [2] | Potency [3] | outcome [4] | outcome [5] | Potency [6] | Potency [7] | Potency [8] | Potency [9] | Potency [10] | Potency [11] | Potency [12] | Potency [13] | Potency [14] | Potency [17] | Potency [16]

COC(=O)CCc1ccc(OCC(O)CNC(C)C)cc1 (stereo unspecified)
active: Potency [14] 9.44 µM
inactive: Potency [1] | Potency [2] | Potency [3] | outcome [4] | outcome [5] | Potency [6] | Potency [7] | Potency [8] | Potency [9] | Potency [10] | Potency [11] | Potency [12] | Potency [13] | Potency [16]

CC(=O)OC[C@H]1O[C@@H](n2ncc(=O)[nH]c2=O)[C@H](OC(C)=O)[C@@H]1OC(C)=O
active: Potency [11] 0.5 µM
inactive: Potency [1] | Potency [2] | Potency [3] | outcome [4] | outcome [5] | Potency [6] | Potency [7] | Potency [8] | Potency [9] | Potency [10] | Potency [12] | Potency [13] | Potency [14] | Potency [15] | Potency [17] | Potency [16]

NCCCNCCSP(=O)(O)O
inactive: activity change, negative = cytotoxicity [1] -4.44% [at 8.39 µM] | activity, positive = activation [2] -4.57% [at 8.39 µM] | activity change [3] -1.6% [at 5.22 µM, hits give high values] | activation [4] -1.03% [at 6.97 µM] | activation [5] -0.178% [at 5.23 µM] | activation [6] 9.01% [at 5.99 µM] | activation [7] 0.418% [at 5.99 µM] | activity change, negative = cytotoxicity [8] -1.63% [at 5.99 µM] | activity change, negative = cytotoxicity [9] 7.5% [at 5.99 µM] | activity change, negative = cytotoxicity [10] 5.99% [at 5.99 µM] | activation [11] 1.38% [at 5.99 µM] | activation [12] 0.961% [at 8.39 µM] | activity change, negative = inhibition [13] 10.3% [at 8.39 µM] | activity change, negative = inhibition [14] -7.99% [at 8.39 µM] | activation [15] -33.3% [at 8.39 µM] | activity change, negative = inhibition [16] 5.25% [at 8.38 µM]

NCCCCCC(=O)O
inactive: Potency [1] | Potency [2] | Potency [3] | outcome [4] | outcome [5] | Potency [6] | Potency [7] | Potency [8] | Potency [9] | Potency [10] | Potency [11] | Potency [12] | Potency [13] | Potency [14] | Potency [17] | Potency [16]

CC(C)NNC(=O)c1ccncc1
inactive: Potency [1] | Potency [2] | Potency [3] | outcome [4] | outcome [5] | Potency [6] | Potency [7] | Potency [8] | Potency [9] | Potency [10] | Potency [11] | Potency [12] | Potency [14] | Potency [15] | Potency [17] | Potency [16]

O=c1[nH]c(=O)n([C@H]2C[C@H](O)[C@@H](CO)O2)cc1I
inactive: Potency [1] | Potency [2] | Potency [3] | outcome [4] | outcome [5] | Potency [6] | Potency [7] | Potency [8] | Potency [9] | Potency [10] | Potency [11] | Potency [12] | Potency [13] | Potency [14] | Potency [17] | Potency [16]

CCCN(CCC)C(=O)C(CCC(=O)O)NC(=O)c1ccccc1 (stereo unspecified)
inactive: Potency [1] | Potency [2] | Potency [3] | outcome [4] | outcome [5] | Potency [6] | Potency [7] | Potency [8] | Potency [9] | Potency [10] | Potency [11] | Potency [12] | Potency [14] | Potency [15] | Potency [16]

Cc1nc2n(c(=O)c1CCN1CCC(c3noc4cc(F)ccc34)CC1)CCCC2
inactive: Potency [1] | Potency [2] | Potency [3] | outcome [4] | outcome [5] | Potency [6] | Potency [7] | Potency [8] | Potency [9] | Potency [10] | Potency [11] | Potency [12] | Potency [13] | Potency [17]

CCc1ccc(C(=O)C(C)CN2CCCCC2)cc1 (stereo unspecified)
inactive: Potency [1] | Potency [2] | Potency [3] | outcome [4] | outcome [5] | Potency [6] | Potency [7] | Potency [8] | Potency [9] | Potency [10] | Potency [11] | Potency [12] | Potency [14] | Potency [15] | Potency [17]

CCn1cc(C(=O)O)c(=O)c2cc(F)c(N3CCNCC3)cc21
inactive: Potency [1] | Potency [2] | Potency [3] | outcome [4] | outcome [5] | Potency [6] | Potency [7] | Potency [8] | Potency [9] | Potency [10] | Potency [11] | Potency [12] | Potency [13] | Potency [14] | Potency [15] | Potency [17] | Potency [16]

CCOC(=O)C1=C(C)NC(C)=C(C(=O)OC)C1c1cccc(Cl)c1Cl (stereo unspecified)
inactive: Potency [1] | Potency [2] | Potency [3] | outcome [4] | outcome [5] | Potency [6] | Potency [7] | Potency [8] | Potency [9] | Potency [10] | Potency [11] | Potency [12] | Potency [13] | Potency [14] | Potency [17] | Potency [16]

O=P(O)(O)C(O)(Cc1cccnc1)P(=O)(O)O
inactive: Potency [1] | Potency [2] | Potency [3] | outcome [4] | outcome [5] | Potency [6] | Potency [7] | Potency [8] | Potency [9] | Potency [10] | Potency [11] | Potency [12] | Potency [13] | Potency [14] | Potency [17] | Potency [16]
